# Laboratory results as given in PubChem BioAssay AID434961 (Broad Institute, 2010).
# In all, about 7,700 compounds went through this assay and about 15 (0.2%) were called active. Roughly 6% stayed inconclusive and do not appear here. This is one part of a sample in which actives are shown more often than they occur. Unmarked numbers belong to inactive results.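 How the source made its calls: active means more than half of replicate wells with inhibition above about 18% (limit read from the data, passing the limit was not always enough); inconclusive means exactly half of replicate wells above that limit; inactive means fewer than half of replicates above it.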
# Target: Regulator of chromosome condensation (Homo sapiens) + GTP-binding nuclear protein Ran (Homo sapiens) + Importin subunit beta-1 (Homo sapiens) (UniProt P18754+P62826+Q14974)
# Assay: RanGTP/importin-beta interaction disruptors – biochemical, CFP-Ran/YFP-importin-beta FRET, RCC1, cell-free, primary screen (AID 434961);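 further: 0% = DMSO wells and 100% inhibition = RanGDP control wells on each plate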
# Settings: hits give high values, concentration not given here
row,Compound,inhibition
1,COc1ccc(S(=O)(=O)Nc2ccc3c(c2)C(=O)N([C@@H](C)CO)C[C@@H](C)[C@@H](CN(C)S(=O)(=O)c2cccs2)O3)cc1,-0.91%
2,COc1ccc(S(=O)(=O)N(C)C[C@H]2Oc3ccc(NC(=O)Nc4ccc(C(F)(F)F)cc4)cc3CC(=O)N([C@@H](C)CO)C[C@@H]2C)cc1,3.32%
3,COc1ccc(S(=O)(=O)Nc2cccc3c2O[C@H](CN(C)Cc2ccc4c(c2)OCO4)[C@@H](C)CN([C@@H](C)CO)C3=O)cc1,1.75%
4,C[C@@H]1CN([C@H](C)CO)C(=O)c2cc(NS(=O)(=O)c3ccccc3)ccc2O[C@@H](C)CCCCO[C@@H]1CN(C)Cc1ccc2c(c1)OCO2,-2.27%
5,C[C@H](CO)N1C[C@H](C)[C@@H](CN(C)C(=O)NC2CCCCC2)Oc2c(NS(=O)(=O)c3ccccc3)cccc2C1=O,1.49%
6,Cc1noc(C)c1NC(=O)Nc1ccc2c(c1)C(=O)N([C@H](C)CO)C[C@H](C)[C@H](CN(C)C(=O)Nc1c(C)noc1C)OCCCC[C@H](C)O2,-1.94%
7,C[C@H](CO)N1C[C@H](C)[C@H](CN(C)C(=O)CCCN(C)C)OCCCC[C@H](C)Oc2ccc(NC(=O)Nc3cccc4ccccc34)cc2C1=O,2.28%
8,C[C@H]1CN([C@@H](C)CO)C(=O)Cc2cc(NC(=O)Cc3cn(C)c4ccccc34)ccc2O[C@@H]1CN(C)C(=O)Nc1ccccc1,0.0312%
9,C[C@H](CO)N1C[C@H](C)[C@H](CN(C)C(=O)OCc2ccccc2)OCc2cn(nn2)CCCC1=O,1.83%
10,Cc1ccc(S(=O)(=O)Nc2ccc3c(c2)CC(=O)N([C@H](C)CO)C[C@H](C)[C@@H](CN(C)Cc2ccncc2)O3)cc1,0.0587%
11,C[C@@H]1CN([C@H](C)CO)C(=O)Cc2cc(NS(=O)(=O)c3cn(C)cn3)ccc2O[C@H]1CN(C)CC1CC1,1.45%
12,C[C@@H]1CN([C@H](C)CO)C(=O)Cc2cc(NC(=O)C3CC3)ccc2O[C@H]1CN(C)C,-6.15%
13,C[C@@H]1CCCCO[C@@H](CN(C)S(=O)(=O)c2cn(C)cn2)[C@H](C)CN([C@@H](C)CO)C(=O)c2cc(NC(=O)c3ccccc3)ccc2O1,1.13%
14,C[C@@H]1CN([C@@H](C)CO)C(=O)c2cc(NC(=O)c3ccncc3)ccc2O[C@H]1CN(C)C(=O)Nc1ccccc1,4.49%
15,C[C@@H]1CN([C@@H](C)CO)C(=O)c2cccc(NC(=O)c3ccncc3)c2O[C@H]1CN(C)S(=O)(=O)c1cccs1,0.118%
16,C[C@@H]1CCCCO[C@H](CN(C)C(=O)Nc2ccccc2)[C@@H](C)CN([C@H](C)CO)C(=O)c2cc(NC(=O)Cc3ccccc3)ccc2O1,0.496%
17,Cc1noc(C)c1NC(=O)Nc1ccc2c(c1)CC(=O)N([C@@H](C)CO)C[C@H](C)[C@@H](CN(C)S(=O)(=O)c1cccs1)O2,0.0231%
18,C[C@@H]1CN([C@H](C)CO)C(=O)CCCn2cc(nn2)CO[C@H]1CN(C)C(=O)Nc1cccc2ccccc12,-3.4%
19,COc1ccc(CN(C)C[C@H]2Oc3c(NC(=O)Nc4c(C)noc4C)cccc3C(=O)N([C@H](C)CO)C[C@@H]2C)cc1,0.675%
20,Cc1noc(C)c1NC(=O)Nc1ccc2c(c1)C(=O)N([C@@H](C)CO)C[C@@H](C)[C@@H](CN(C)C(=O)CCCN(C)C)OCCCC[C@@H](C)O2,-4.32%
21,C[C@@H]1CN([C@@H](C)CO)C(=O)c2cccc(NC(=O)Nc3ccc(C(F)(F)F)cc3)c2O[C@H]1CN(C)C(=O)Nc1ccc(F)cc1,1.42%
22,C[C@@H]1CCCCO[C@@H](CN(C)S(=O)(=O)c2cccs2)[C@H](C)CN([C@H](C)CO)C(=O)c2cc(NS(C)(=O)=O)ccc2O1,-1.23%
23,C[C@@H]1CN([C@H](C)CO)C(=O)c2cccc(NC(=O)c3ccc(-c4nccs4)cc3)c2O[C@@H]1CN(C)C(=O)Nc1ccccc1,-1.55%

row,Compound,inhibition
1,COc1ccc(S(=O)(=O)N(C)C[C@H]2Oc3c(NC(=O)C4CC4)cccc3C(=O)N([C@@H](C)CO)C[C@@H]2C)cc1,-1.54%
2,C[C@@H]1CN([C@H](C)CO)C(=O)c2cccc(NS(=O)(=O)c3ccc(Cl)cc3)c2O[C@@H]1CN(C)C,-2.17%
3,C[C@H](CO)N1C[C@H](C)[C@H](CN(C)C(=O)Nc2cccc3ccccc23)OCCCC[C@H](C)Oc2ccc(NC(=O)c3ccncc3)cc2C1=O,0.239%
4,C[C@H]1CN([C@@H](C)CO)C(=O)Cc2cc(NS(=O)(=O)c3ccccc3)ccc2O[C@@H]1CN(C)Cc1ccc2c(c1)OCO2,0.885%
5,C[C@@H]1CN([C@H](C)CO)C(=O)Cc2cc(N(C)C)ccc2O[C@H]1CN(C)Cc1ccc(C(F)(F)F)cc1,-0.721%
6,CNC[C@H]1OCCCC[C@H](C)Oc2ccc(NS(=O)(=O)c3cccs3)cc2C(=O)N([C@@H](C)CO)C[C@@H]1C,1.28%
7,Cc1noc(C)c1S(=O)(=O)Nc1ccc2c(c1)CC(=O)N([C@H](C)CO)C[C@H](C)[C@H](CN(C)C(=O)Nc1cccc3ccccc13)O2,5.9%
8,C[C@H](CO)N1C[C@H](C)[C@H](CN(C)S(=O)(=O)c2cn(C)cn2)OCCCC[C@H](C)Oc2ccc(NC(=O)CCCN(C)C)cc2C1=O,1.98%
9,C[C@H](CO)N1C[C@H](C)[C@H](CN(C)Cc2ccc3c(c2)OCO3)Oc2ccc(NC(=O)Nc3ccc(F)cc3)cc2CC1=O,1.05%
10,CNC[C@@H]1Oc2ccc(NC(=O)Nc3ccc4c(c3)OCO4)cc2CC(=O)N([C@@H](C)CO)C[C@@H]1C,-0.999%
11,C[C@H]1CCCCO[C@@H](CN(C)C(=O)Cc2ccccc2)[C@@H](C)CN([C@@H](C)CO)C(=O)c2cc(NS(C)(=O)=O)ccc2O1,3.79%
12,COc1ccc(CN(C)C[C@H]2Oc3ccc(NC(=O)Nc4c(C)noc4C)cc3CC(=O)N([C@H](C)CO)C[C@@H]2C)cc1,-6.52%
13,COc1ccc(CN(C)C[C@@H]2OCCCC[C@H](C)Oc3ccc(NC(=O)Nc4c(C)noc4C)cc3C(=O)N([C@H](C)CO)C[C@@H]2C)cc1,0.0847%
14,CC(C)NC(=O)Nc1ccc2c(c1)C(=O)N([C@@H](C)CO)C[C@@H](C)[C@H](CN(C)S(=O)(=O)c1cccs1)OCCCC[C@H](C)O2,3.77%
15,CC(C)NC(=O)N(C)C[C@@H]1OCCCC[C@H](C)Oc2ccc(NC(=O)CCC(F)(F)F)cc2C(=O)N([C@@H](C)CO)C[C@H]1C,-1.88%
16,C[C@@H]1CN([C@@H](C)CO)C(=O)Cc2cc(NC(=O)c3ccncc3)ccc2O[C@@H]1CN(C)C(=O)Nc1cccc2ccccc12,2.94%
17,C[C@H]1CN([C@@H](C)CO)C(=O)c2cccc(NS(=O)(=O)c3cn(C)cn3)c2O[C@H]1CN(C)C,31% (active)
18,COc1ccc(S(=O)(=O)N(C)C[C@@H]2Oc3ccc(NS(=O)(=O)c4ccc(Cl)cc4)cc3C(=O)N([C@H](C)CO)C[C@@H]2C)cc1,1.93%
19,C[C@H](CO)N1C[C@H](C)[C@@H](CN(C)C(=O)NC2CCCCC2)Oc2ccc(N(C)C)cc2C1=O,3.39%
20,C[C@H]1CCCCO[C@@H](CN(C)Cc2ccncc2)[C@@H](C)CN([C@@H](C)CO)C(=O)c2cc(N(C)C)ccc2O1,1.7%
21,C[C@@H]1CCCCO[C@H](CN(C)C(=O)CCCN(C)C)[C@@H](C)CN([C@H](C)CO)C(=O)c2cc(NS(=O)(=O)c3cccs3)ccc2O1,-2.86%
22,Cc1noc(C)c1S(=O)(=O)Nc1ccc2c(c1)CC(=O)N([C@@H](C)CO)C[C@@H](C)[C@H](CN(C)C(=O)Nc1ccc(F)cc1)O2,-0.469%
23,COc1ccc(S(=O)(=O)Nc2ccc3c(c2)CC(=O)N([C@H](C)CO)C[C@H](C)[C@H](CN(C)S(=O)(=O)c2cn(C)cn2)O3)cc1,5.44%

row,Compound,inhibition
1,C[C@@H]1CN([C@H](C)CO)C(=O)c2cc(NC(=O)C3CC3)ccc2O[C@H]1CN(C)Cc1ccc(Cl)c(Cl)c1,0.993%
2,Cc1noc(C)c1S(=O)(=O)Nc1cccc2c1O[C@H](CN(C)C)[C@H](C)CN([C@H](C)CO)C2=O,5.73%
3,C[C@@H]1CN([C@@H](C)CO)C(=O)CCCn2nncc2CO[C@@H]1CN(C)C,4.43%
4,C[C@@H]1CCCCO[C@H](CN(C)C(=O)C2CCCCC2)[C@H](C)CN([C@H](C)CO)C(=O)c2cc(NC(=O)Nc3ccccc3)ccc2O1,1.96%
5,C[C@H](CO)N1C[C@H](C)[C@H](CN(C)C(=O)Nc2ccccc2)Oc2c(NC(=O)c3ccc(-c4nccs4)cc3)cccc2C1=O,-2.67%
6,CNC[C@@H]1OCCCC[C@@H](C)Oc2ccc(N)cc2C(=O)N([C@H](C)CO)C[C@H]1C,0.828%
7,C[C@H]1CN([C@@H](C)CO)C(=O)c2cccc(NS(=O)(=O)c3cn(C)cn3)c2O[C@@H]1CN(C)C,0.914%
8,C[C@@H]1CCCCO[C@@H](CN(C)Cc2ccncc2)[C@H](C)CN([C@@H](C)CO)C(=O)c2cc(NS(C)(=O)=O)ccc2O1,-2.5%
9,C[C@@H]1CN([C@H](C)CO)C(=O)c2cc(NC(=O)Nc3ccccc3)ccc2O[C@@H](C)CCCCO[C@H]1CN(C)S(=O)(=O)c1ccc(F)cc1,4.18%
10,C[C@@H]1CN([C@@H](C)CO)C(=O)c2cc(NS(C)(=O)=O)ccc2O[C@@H](C)CCCCO[C@@H]1CN(C)C(=O)Cc1ccccc1,-3.41%
11,C[C@@H]1CN([C@H](C)CO)C(=O)c2cc(NS(=O)(=O)c3cn(C)cn3)ccc2O[C@@H](C)CCCCO[C@@H]1CN(C)C,-0.00982%
12,COc1ccc(CN(C)C[C@H]2Oc3ccc(NC(=O)Nc4ccc(C(F)(F)F)cc4)cc3C(=O)N([C@@H](C)CO)C[C@@H]2C)cc1,-6.63%
13,C[C@@H]1CN([C@@H](C)CO)C(=O)c2cc(NS(=O)(=O)c3ccccc3)ccc2O[C@@H](C)CCCCO[C@H]1CN(C)Cc1ccncc1,-2.17%
14,CC(C)NC(=O)Nc1ccc2c(c1)C(=O)N([C@H](C)CO)C[C@H](C)[C@@H](CN(C)Cc1ccc(C(=O)O)cc1)OCCCC[C@@H](C)O2,2.11%
15,COc1ccccc1CN(C)C[C@H]1OCc2cn(nn2)CCCC(=O)N([C@H](C)CO)C[C@H]1C,3.38%
16,C[C@H](CO)N1C[C@H](C)[C@H](CN(C)C(=O)Nc2ccccc2)Oc2ccc(NC(=O)Cc3cn(C)c4ccccc34)cc2CC1=O,2.8%
17,CC(C)NC(=O)Nc1ccc2c(c1)C(=O)N([C@@H](C)CO)C[C@@H](C)[C@@H](CN(C)C)OCCCC[C@H](C)O2,-4.5%
18,C[C@@H]1CN([C@H](C)CO)C(=O)c2cc(NS(=O)(=O)c3cn(C)cn3)ccc2O[C@H]1CN(C)C(=O)Nc1ccc2c(c1)OCO2,0.416%
19,C[C@@H]1CN([C@H](C)CO)C(=O)CCCn2cc(nn2)CO[C@@H]1CN(C)C(=O)Nc1ccc(N2CCCCC2)cc1,10.6%
20,Cc1noc(C)c1NC(=O)N(C)C[C@@H]1Oc2ccc(N(C)C)cc2CC(=O)N([C@H](C)CO)C[C@@H]1C,1.55%
21,C[C@H]1CCCCO[C@H](CN(C)C(=O)CCC(F)(F)F)[C@@H](C)CN([C@@H](C)CO)C(=O)c2cc(NC(=O)CCC(F)(F)F)ccc2O1,4.31%
